# According to PubChem BioAssay (NCI):
# Where “and” joins values, the source holds several entries; their conditions need not be identical. Equal values may be shown once. Compounds without any hit were thinned out: in the full panel of roughly 83,000, 20% have a hit.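 Results are percent growth after 48 hours of single-concentration exposure. 100 means growth as in untreated cells, lower positive values show inhibition; negative values down to -100 show cell death.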 A structure can be active in one record and inactive in another. Calls of active or inactive are those of the source. The calls were made as follows: active = growth percent below 10; inactive = the rest.
# Experiments:
# Assay in all cases: NCI-60 one-dose screen, 48 h (100 = growth as untreated, 0 = no growth, -100 = all killed)
# Conditions in all cases: 10 µM unless noted
# [1] = test system: SK-MEL-2 melanoma
# [2] = test system: EKVX NSCLC
# [3] = test system: SN12C renal
# [4] = test system: UO-31 renal
# [5] = test system: TK-10 renal
# [6] = test system: ACHN renal
# [7] = test system: CAKI-1 renal
# [8] = test system: A498 renal
# [9] = test system: MOLT-4 leukemia
# [10] = test system: RPMI-8226 leukemia
# [11] = test system: OVCAR-8 ovarian
# [12] = test system: OVCAR-5 ovarian
# [13] = test system: OVCAR-4 ovarian
# [14] = test system: SK-OV-3 ovarian
# [15] = test system: IGROV1 ovarian
# [16] = test system: OVCAR-3 ovarian
# [17] = test system: NCI/ADR-RES ovarian
# [18] = test system: CCRF-CEM leukemia
# [19] = test system: SR leukemia
# [20] = test system: HS 578T breast
SMILES,growth [1],growth [2],growth [3],growth [4],growth [5],growth [6],growth [7],growth [8],growth [9],growth [10],growth [11],growth [12],growth [13],growth [14],growth [15],growth [16],growth [17],growth [18],growth [19],growth [20]
CN(C)c1ccc2nc3ccc(=[N+](C)C)cc-3sc2c1,20% (inactive) and 47.3% (inactive) and 79.6% (inactive),41.7% (inactive) and 46.9% (inactive),24.3% (inactive) and 12.5% (inactive) and 9.23% (active),62.3% (inactive) and 57.2% (inactive) and 78.6% (inactive),58.1% (inactive) and 73.9% (inactive) and 110% (inactive),24.6% (inactive) and 24.4% (inactive) and 83% (inactive),30.9% (inactive) and 23.4% (inactive) and 83.2% (inactive),58.4% (inactive) and 75.9% (inactive),24.4% (inactive) and 21.7% (inactive) and 32.9% (inactive),40.4% (inactive) and 34.1% (inactive) and 40.2% (inactive),3.76% (active) and 0.437% (active) and 8.05% (active),17.7% (inactive) and 14.5% (inactive) and 30.6% (inactive),8.61% (active) and -18% (active) and 10.4% (inactive),41.4% (inactive) and 60% (inactive) and 73.2% (inactive),9.73% (active) and 1.01% (active) and 43.1% (inactive),0.379% (active) and -3.68% (active) and 10.2% (inactive),12.1% (inactive) and 10.9% (inactive) and 13.9% (inactive),,,
Cc1cccc(/C=C\C(=O)c2ccc(Cl)cc2)c1,94.9% (inactive) and 100% (inactive),91.1% (inactive) and 94.3% (inactive),94.9% (inactive) and 97% (inactive),68.3% (inactive) and 86.1% (inactive),75.5% (inactive) and 85.3% (inactive),102% (inactive) and 105% (inactive),,78.9% (inactive) and 54.4% (inactive),90.2% (inactive) and 55% (inactive),26.1% (inactive),101% (inactive) and 100% (inactive),93.5% (inactive) and 98.5% (inactive),89.1% (inactive) and 103% (inactive),108% (inactive) and 104% (inactive),101% (inactive) and 92.7% (inactive),96.6% (inactive) and 101% (inactive),101% (inactive) and 99.2% (inactive),84.3% (inactive) and 68.8% (inactive),36% (inactive) and 3.37% (active),112% (inactive) and 102% (inactive)
O=C(O)C1C2C=CC(C2)C1C(=O)O (stereo unspecified),150% (inactive) and 57.5% (inactive) and 111% (inactive),120% (inactive),84.7% (inactive) and 24% (inactive) and 102% (inactive),87.9% (inactive) and 96.5% (inactive) and 94.4% (inactive),91.1% (inactive) and 32.5% (inactive) and 106% (inactive),111% (inactive) and 33.6% (inactive) and 97.6% (inactive),,96.8% (inactive) and 64.8% (inactive) and 99.2% (inactive),106% (inactive) and 27.8% (inactive) and 101% (inactive),103% (inactive) and 29.3% (inactive) and 98.3% (inactive),103% (inactive) and 27.9% (inactive),102% (inactive) and 35.6% (inactive) and 98.9% (inactive),99.2% (inactive) and 106% (inactive),113% (inactive) and 65.1% (inactive) and 106% (inactive),95.2% (inactive) and 25.2% (inactive) and 106% (inactive),113% (inactive) and 41.1% (inactive) and 108% (inactive),104% (inactive) and 112% (inactive) and 118% (inactive),95.4% (inactive) and 25.3% (inactive) and 99.6% (inactive),108% (inactive) and 36.9% (inactive) and 94.8% (inactive),102% (inactive) and 105% (inactive)
COC(=O)/C=C/c1cc(O)c2c(c1)C(C(=O)OC)C(c1ccc(O)c(O)c1)O2 (stereo unspecified),50.6% (inactive) and 49.3% (inactive),35.2% (inactive) and 38.2% (inactive),29.5% (inactive) and 24.6% (inactive),38.1% (inactive) and 40.4% (inactive),55% (inactive) and 51.8% (inactive),26.2% (inactive) and 27.2% (inactive),,18.2% (inactive) and 6.71% (active),17.8% (inactive) and 21.7% (inactive),36% (inactive) and 34.4% (inactive),13.3% (inactive) and 14.7% (inactive),69.3% (inactive) and 54.7% (inactive),52.9% (inactive) and 43.8% (inactive),43.1% (inactive) and 29.2% (inactive),44.6% (inactive) and 38.3% (inactive),-1.91% (active) and 9.26% (active),18.3% (inactive) and 15.8% (inactive),13.5% (inactive) and 16% (inactive),5.46% (active) and 10.8% (inactive),33.2% (inactive) and 44.9% (inactive)
Cc1ccc(S(=O)(=O)Nc2nc3ccccc3nc2Nc2ccc3nsnc3c2)cc1,7.36% (active),46.5% (inactive) and 49.7% (inactive),50.9% (inactive) and 34.8% (inactive),43.6% (inactive) and 22.3% (inactive),35.4% (inactive) and 53.3% (inactive),54.5% (inactive) and 61% (inactive),,56.7% (inactive) and 11.7% (inactive),35.3% (inactive) and 45.3% (inactive),27.5% (inactive),43.4% (inactive) and 63.3% (inactive),92.1% (inactive) and 87.2% (inactive),38.9% (inactive) and 30.7% (inactive),30.1% (inactive) and 69.2% (inactive),66.3% (inactive) and 41.9% (inactive),47.8% (inactive) and 35.2% (inactive),62.8% (inactive) and 43.2% (inactive),44.2% (inactive),71.2% (inactive) and 76.1% (inactive),11.4% (inactive)
CN(C)CCC(=O)c1ccc(Cl)cc1,115% (inactive) and 118% (inactive),115% (inactive) and 124% (inactive),97.9% (inactive) and 102% (inactive),87.3% (inactive) and 95.4% (inactive),105% (inactive) and 119% (inactive),114% (inactive) and 105% (inactive),,121% (inactive) and 114% (inactive),94.7% (inactive) and 93.5% (inactive),75.4% (inactive) and 58% (inactive),110% (inactive) and 105% (inactive),117% (inactive) and 113% (inactive),105% (inactive) and 118% (inactive),108% (inactive),100% (inactive) and 116% (inactive),115% (inactive) and 113% (inactive),114% (inactive) and 104% (inactive),93.2% (inactive) and 73.9% (inactive),110% (inactive),112% (inactive)
O=C=NC(c1ccccc1)(c1ccccc1)c1ccccc1,118% (inactive),111% (inactive),102% (inactive),71.9% (inactive),110% (inactive),99.2% (inactive),,116% (inactive),92.2% (inactive),119% (inactive),97.4% (inactive),99.1% (inactive),115% (inactive),89.1% (inactive),105% (inactive),116% (inactive),109% (inactive),102% (inactive),96.2% (inactive),111% (inactive)
